Experimental data reported in PubChem BioAssay (EPA / NIEHS).
Values joined by “and” are separate entries in the source; they are usually repeats but may differ in a detail not shown here. Equal values may be shown once. Inconclusive results are not listed. A structure can be active in one record and inactive in another. Active and inactive are the calls of the source. The calls were made as follows, unless noted: active = hit-call score of the fitted dose curve at least 0.9, where 1 is the maximum; inactive = score below 0.9.

Assays:
[1] = BSK_BT_Bcell_Proliferation: Viability Assessment in the BioMAP Diversity Plus: BT Assay for B cell Proliferation (AID 2284227); conditions: primary human B cells with PBMC
Outline: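 Human B cells co-cultured with PBMC were dosed with test chemicals and relative cell number was quantified by SRB staining at 72 h. Cells were fixed in 10% TCA, stained with 0.1% SRB and read at 560 nm. Activity was fitted in the positive direction against DMSO.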

[2] = read-out: Interleukin 6 (IL6), IL6 (gene 3569); assay: BSK_BT_xIL6: BioMAP Diversity Plus: BT Assay for Interleukin 6 (IL6) Biomarker Activity (AID 2284228); conditions: primary human B cells with PBMC
Outline: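 Human B cell plus PBMC co-culture exposed to test chemical for 24 h; secreted IL-6 quantified by Luminex xMAP bead assay. Activity fitted in the positive direction against DMSO as negative control and baseline.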

[3] = read-out: Interleukin 17A (IL17A), IL17A (gene 3605); assay: BSK_BT_xIL17A: BioMAP Diversity Plus: BT Assay for Interleukin 17A (IL17A) Biomarker Activity (AID 2284229); conditions: primary human B cells with PBMC
Outline: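 B cells co-cultured with PBMC were exposed to test chemicals, and secreted IL-17A was quantified 24 h after dosing by Luminex xMAP bead immunoassay. Activity was fitted in the gain direction against DMSO as baseline.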

[4] = read-out: Tumor necrosis factor (Homo sapiens) (UniProt P01375); assay: BSK_BT_xTNFa: BioMAP Diversity Plus: BT Assay for Tumor necrosis factor alpha (TNF-alpha) Biomarker Activity (AID 2284230); conditions: primary human B cells with PBMC
Outline: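 B cells with PBMC in co-culture, dosed and sampled at 24 h; secreted TNF-alpha measured by Luminex xMAP bead assay. Activity fitted in the gain direction against DMSO as negative control and baseline.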

[5] = read-out: Vascular cell adhesion molecule 1 (VCAM1), VCAM1 (gene 7412); assay: BSK_MyoF_VCAM1: BioMAP Diversity Plus: MyoF Assay for Vascular cell adhesion molecule 1 (VCAM1) Biomarker Activity (AID 2284231); conditions: primary human lung fibroblasts
Outline: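 Primary human lung fibroblasts were dosed with test chemical for 24 h, then cell-surface VCAM-1 was measured by ELISA. Activity was fitted in the positive direction against DMSO as negative control and baseline.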

[6] = read-out: Collagen I, COL1A1 (gene 1277); assay: BSK_MyoF_CollagenI: BioMAP Diversity Plus: MyoF Assay for Collagen I Biomarker Activity (AID 2284238); conditions: primary human lung fibroblasts
Outline: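 Human lung fibroblasts were exposed to test chemical for 24 h, then Collagen I was quantified by ELISA. Activity was fitted in the increasing direction against DMSO as the negative control and baseline.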

[7] = read-out: Collagen III, COL3A1 (gene 1281); assay: BSK_MyoF_CollagenIII: BioMAP Diversity Plus: MyoF Assay for Collagen III Biomarker Activity (AID 2284239); conditions: primary human lung fibroblasts
Outline: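 Human lung fibroblasts were dosed with chemicals and, 24 hours later, collagen III was measured by ELISA. Activity was fitted in the positive direction against the DMSO negative-control baseline.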

[8] = read-out: Interleukin 17F (IL17F), IL17F (gene 112744); assay: BSK_BT_xIL17F: BioMAP Diversity Plus: BT Assay for Interleukin 17F (IL17F) Biomarker Activity (AID 2284243); conditions: primary human B cells with PBMC
Outline: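 B cell/PBMC co-culture (human primary), 24 h compound exposure; sIL-17F by Luminex xMAP; gain-of-signal fit vs DMSO baseline.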

[9] = read-out: Actin alpha 1 (ACTA1), ACTA1 (gene 58); assay: BSK_MyoF_ACTA1: BioMAP Diversity Plus: MyoF Assay for Actin alpha 1 (ACTA1) Biomarker Activity (AID 2284244); conditions: primary human lung fibroblasts
Outline: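 Human lung fibroblasts (MyoF system) dosed with test chemical for 24 h; α-SMA measured by ELISA. Gain of signal fitted relative to DMSO negative control as baseline.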

[10] = read-out: Interleukin 2 (IL2), IL2 (gene 3558); assay: BSK_BT_xIL2: BioMAP Diversity Plus: BT Assay for Interleukin 2 (IL2) Biomarker Activity (AID 2284245); conditions: primary human B cells with PBMC
Outline: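 Human B cells co-cultured with PBMC, exposed to test chemical for 24 h. Secreted IL-2 quantified by Luminex xMAP bead immunoassay; activity fitted in the positive direction relative to DMSO vehicle baseline.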

[11] = read-out: Basic fibroblast growth factor (bFGF), FGF2 (gene 2247); assay: BSK_MyoF_bFGF: BioMAP Diversity Plus: MyoF Assay for Basic fibroblast growth factor (bFGF) Biomarker Activity (AID 2284246); conditions: primary human lung fibroblasts
Outline: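 Human lung fibroblasts were dosed with chemicals and bFGF was quantified by ELISA 24 h later. Activity was fitted in the gain-of-signal direction relative to DMSO as negative control and baseline. Parallel SRB total-protein staining tracked overt cytotoxicity.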

[12] = TAMU_PeakParms_SingleDonor1434_QT: Texas A&M University (TAMU) 1.5-hr Human Induced Pluripotent Stem Cell (iPSC)-derived Cardiomyocytes Calcium (Ca+2) Flux Assay for Cardiotoxicity: QT (decay-rise ratio) (AID 2284235; active = hit-call score of the fitted dose curve at least 0.9, where 1 is the maximum)
Outline: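 iPSC-derived cardiomyocytes (single donor 1434) dosed at 0.2, 1, 10, 100 uM final in 0.5% DMSO, 90 min at 37C. Ca2+ flux fluorescence decay/rise ratio; EC05 (5% increase versus DMSO) as POD, excluding beat-arrest and severe-notch data.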

[13] = CCTE_Mundy_HCI_hNP1_Casp3_7: CCTE's Caspase-Glo 3/7 Assay in human neuroprogenitor cells for Apoptosis, Mundy Lab (AID 2284240)
Outline: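 Apoptosis is scored by activated caspase-3/7 luminescence in WA09-derived neural progenitor cells, measured 26.5 h after chemical dosing. Values represent gain of signal relative to DMSO vehicle.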

[14] = CCTE_Mundy_HCI_hNP1_CellTiter: CCTE's Cell Titer-Glo 2 Assay in human neuroprogenitor cells for Viability, Mundy Lab (AID 2284241; active = hit-call score of the fitted dose curve at least 0.9, where 1 is the maximum)
Outline: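 Human neural progenitor cells (hNP1, WA09-derived) were plated on poly-L-ornithine/laminin and grown 40 to 44 hours at 37 °C, 5% CO2 before chemical addition. Twenty-four hours later, ATP was measured by CellTiter-Glo luminescence; loss of signal versus DMSO indicates reduced viability.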

Sequence of Tumor necrosis factor (Homo sapiens) (P01375 whole entry, looked up): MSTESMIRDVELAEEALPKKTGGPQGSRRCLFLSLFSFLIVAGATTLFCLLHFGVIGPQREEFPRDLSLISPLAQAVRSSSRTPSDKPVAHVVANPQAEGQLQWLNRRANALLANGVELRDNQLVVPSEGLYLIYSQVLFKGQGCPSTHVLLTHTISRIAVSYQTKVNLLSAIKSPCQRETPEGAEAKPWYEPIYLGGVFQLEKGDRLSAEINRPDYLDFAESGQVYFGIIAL

**Q.** Which AC50 [1] does the source give for CCCCCCCCCCCCCC[N+](C)(C)C here?
**A.** 2.81 µM (active)

**Q.** And the AC50 [2]?
**A.** 4.27 µM (active)

**Q.** What about the AC50 [3] of the same compound?
**A.** 1.48 µM (active)

**Q.** What about the AC50 [4] of the same compound?
**A.** 2.59 µM (active)

**Q.** And the AC50 [5]?
**A.** 3.84 µM (active)

**Q.** What about the AC50 [6] of the same compound?
**A.** 1.5 µM (active)

**Q.** And the AC50 [7]?
**A.** 1.85 µM (active)

**Q.** What about the AC50 [8] of the same compound?
**A.** 2.26 µM (active)

**Q.** What about the AC50 [9] of the same compound?
**A.** 2.31 µM (active)

**Q.** What about the AC50 [10] of the same compound?
**A.** 1.67 µM (active)

**Q.** And the AC50 [11]?
**A.** 4.65 µM (active)

**Q.** With c1ccc2cc3c(ccc4ccccc43)cc2c1 as the compound, how does the outcome [12] read?
**A.** inactive

**Q.** For c1ccc2c(c1)Cc1ccccc1-2, which outcome [12] is on record?
**A.** inactive

**Q.** For C=C(C)C(=O)OCCC(F)(F)C(F)(F)C(F)(F)C(F)(F)C(F)(F)C(F)(F)F, which outcome [1] is on record?
**A.** inactive

**Q.** What about the outcome [2] of the same compound?
**A.** inactive

**Q.** What about the outcome [3] of the same compound?
**A.** inactive

**Q.** What about the outcome [4] of the same compound?
**A.** inactive

**Q.** What about the outcome [5] of the same compound?
**A.** inactive

**Q.** And the outcome [6]?
**A.** inactive

**Q.** And the outcome [7]?
**A.** inactive

**Q.** What about the outcome [13] of the same compound?
**A.** inactive

**Q.** And the outcome [14]?
**A.** inactive

**Q.** What about the outcome [8] of the same compound?
**A.** inactive

**Q.** What about the outcome [9] of the same compound?
**A.** inactive

**Q.** What about the outcome [10] of the same compound?
**A.** inactive

**Q.** And the outcome [11]?
**A.** inactive

**Q.** What does the source list for C[C@@H]1C[C@H]2[C@@H]3CCC4=CC(=O)C=C[C@]4(C)[C@@]3(F)[C@@H](O)C[C@]2(C)[C@@]1(O)C(=O)COP(=O)(O)O?
**A.** outcome [1]: inactive; AC50 [2]: 863 nM (active) and 1.34 µM (active); AC50 [3]: 0.1 µM (active); AC50 [4]: 245 nM (active) and 100 nM (active); outcome [5]: inactive; outcome [6]: inactive; outcome [7]: inactive; AC50 [8]: 0.277 µM (active); outcome [8]: inactive; AC50 [9]: 0.267 µM (active); outcome [9]: inactive; AC50 [10]: 807 nM (active) and 148 nM (active); outcome [11]: inactive

**Q.** With NCC(F)(F)C(F)(F)C(F)(F)C(F)(F)C(F)(F)C(F)(F)C(F)(F)F as the compound, how does the outcome [1] read?
**A.** inactive

**Q.** And the outcome [2]?
**A.** inactive

**Q.** What about the outcome [3] of the same compound?
**A.** inactive

**Q.** What about the outcome [4] of the same compound?
**A.** inactive

**Q.** What about the outcome [5] of the same compound?
**A.** inactive

**Q.** And the outcome [6]?
**A.** inactive

**Q.** And the outcome [7]?
**A.** inactive

**Q.** What about the outcome [8] of the same compound?
**A.** inactive

**Q.** And the outcome [9]?
**A.** inactive

**Q.** And the outcome [10]?
**A.** inactive

**Q.** And the outcome [11]?
**A.** inactive
